Where “and” joins values, the source holds several entries; their conditions need not be identical. Equal entries are not always repeated. Inconclusive results are not listed. Entries that show only a call come without a potency. Calls of active or inactive are those of the source. Calls follow the shape of the dose curve; as a rule, active = well fitted cell-killing curve with a large enough effect in the repeat runs; inconclusive = weak or mixed curves; inactive = no such curve, though single readings can be large or run the other way.
assay: qHTS assay to identify small molecule agonists of the peroxisome proliferator-activated receptor delta (PPARd) signaling pathway - cell viability counter screen (AID 743211); conditions: PPARd-bla HEK293H viability, CellTiter-Glo luminescence, 17 h; series mostly up to 62.6 µM; also: nearly all actives have a fitted effect of over 55% in size
Description: U.S. Tox21 Program National Center for Advancing Translational Sciences [NCATS] NIH Chemical Genomics Center [NCGC] U.S. Environmental Protection Agency [EPA] National Institutes of Environmental Health Sciences [NIEHS] National Toxicology Program [NTP] U.S. Food and Drug Administration [FDA] Tox21 Assay Overview: The peroxisome proliferator-activated receptors (PPARs) are lipid-activated transcription factors of the nuclear receptor superfamily with three distinct subtypes namely PPAR alpha, PPAR delta (PPARd) and PPAR gamma. All these subtypes heterodimerizes with Retinoid X receptor (RXR) and have different physiological functions. […] To identify the compounds that activate PPAR-delta signaling, GeneBLAzer PPAR delta UAS-bla HEK293H cell line (Invitrogen, Carlsbad, CA, USA) containing a beta-lactamase reporter gene under the control of an Upstream Activator Sequence (UAS) was used to screen the Tox21 compound library. The cytotoxicity of the Tox21 compound library against the PPARd-bla cell line was tested in parallel by measuring the cell viability using CellTiter-Glo assay (Promega, Madison, WI) in the same wells.
Tox21 Assay Protocol Summary: PPARd-bla cells were dispensed at 3000 cells/6uL/well in 1536-well black wall/clear bottom plates using a Multidrop Combi (Thermo Fisher Scientific, Waltham, MA) dispenser. After the assay plates were incubated at 37 C and 5% CO2 for 5 h, 23 nL of compounds dissolved in DMSO, positive controls or DMSO only was transferred to the assay plate by a Pintool station (Kalypsys, San Diego, CA). The assay plates were incubated at 37C for 17 h. After 1 uL of LiveBLAzerTM B/G FRET substrate was added using a Bioraptr Flying Reagent Dispenser (FRD) workstation (Beckman Coulter, Indianapolis, IN, USA), the plates were incubated at room temperature for 2 h, and fluorescence intensity was measured by an Envision plate reader (PerkinElmer, Shelton, CT). For cell viability readout that measures cytotoxicity, 3 ul/well of CellTiter-Glo reagent was added into the assay plates using a Bioraptr FRD. After 30 min incubation at room temperature, the luminescence intensity in the plates was measured using a ViewLux plate reader (PerkinElmer).
Potency is read from the fitted curve at half-maximal effect.

| Structure (SMILES) | Potency |
| --- | --- |
| O=[Se](O)O | inactive |
| CCCCCC1C(=O)CCC1CC(=O)OC (stereo not given) | inactive |
| Cc1ccc(C(C)(C)C)cc1 | inactive |
| Oc1ccc(C(c2ccc(O)cc2)C(Cl)(Cl)Cl)cc1 | 54.9 µM (active) |
| COc1ccc(-c2coc3cc(O)cc(O)c3c2=O)cc1 | inactive |
| [O-]/[N+](=N\O)c1ccccc1 | inactive |
| COC(=O)c1ccc(C)cc1 | inactive |
| c1ccc2ncccc2c1 | inactive |
| CN(C)CCCN1c2ccccc2Sc2ccc(Cl)cc21 | 11 µM (active) and 23.7 µM (active) |
| c1ccc2c(c1)[nH]c1ccccc12 | inactive |
| C/C=C/C(=O)N(CC)c1ccccc1C | inactive |
| C[C@]12CC[C@@H]3c4ccc(O)cc4CC[C@H]3[C@@H]1CC[C@H]2O | inactive |
| COCCOCCOCCO | inactive |
| O=C(O)c1ccc(O)cc1 | inactive |
| CC(=O)[C@@]1(O)CC[C@H]2[C@@H]3C[C@H](C)C4=CC(=O)C=C[C@]4(C)[C@@]3(F)[C@@H](O)C[C@@]21C | inactive |
| CCC/C=C/C=O | inactive |
| CC1=CC(C)(C)Nc2ccccc21 | inactive |
| c1ccc2cc3ccccc3cc2c1 | inactive |
| Cc1ccc(N)c([N+](=O)[O-])c1 | inactive |
| CN(C)/N=N/c1nc[nH]c1C(N)=O | inactive |

| Structure (SMILES) | Potency |
| --- | --- |
| CCOC(=O)C(C)Oc1ccc(Oc2cnc3cc(Cl)ccc3n2)cc1 (stereo not given) | inactive |
| CCc1cccc2c3c([nH]c12)C(CC)(CC(=O)O)OCC3 (stereo not given) | inactive |
| Cc1ccc(S(=O)(=O)NCl)cc1 | inactive |
| Nc1ccc(O)c(N)c1 | inactive |
| C[C@]12CC[C@@H]3c4ccc(O)cc4CC[C@H]3[C@@H]1CC[C@@H]2O | inactive |
| O=C(O)COCCN1CCN(C(c2ccccc2)c2ccc(Cl)cc2)CC1 (stereo not given) | inactive |
| CCC(=O)O[C@H]1[C@H](O[C@@H]2[C@@H](C)[C@H](O[C@H]3C[C@@](C)(OC)[C@@H](O)[C@H](C)O3)[C@@H](C)C(=O)O[C@H](CC)[C@@](C)(O)[C@H](O)[C@@H](C)C(=O)[C@H](C)C[C@@]2(C)O)O[C@H](C)C[C@@H]1N(C)C | inactive |
| CN(C)C | inactive |
| O=C(O)CCCCCCCCCCCC(=O)O | inactive |
| Cc1ccc([N+](=O)[O-])c(C)c1 | inactive |
| Nc1ccc(N)c(Cl)c1 | inactive |
| CC(C)[C@@H]1CC[C@@H](C)CC1=O | inactive |
| COC(=O)CC(=O)OC | inactive |
| C=C1C[C@H]2[C@@H]3C=C(C)C4=CC(=O)CC[C@]4(C)[C@H]3CC[C@]2(C)[C@@]1(OC(C)=O)C(C)=O | inactive |
| CNC[C@H](O)c1ccc(O)c(O)c1 | inactive |
| C[C@]12C=CC(=O)C=C1CC[C@H]1[C@@H]3C[C@@H](O)[C@](O)(C(=O)CO)[C@@]3(C)C[C@H](O)[C@@]12F | inactive |
| CCCCCCC(C)O (stereo not given) | inactive |
| COc1ccc2nc(N)sc2c1 | inactive |
| Cc1ccc(C)c(O)c1 | inactive |
| OCCNCCO | inactive |

Reference: PubChem BioAssay (Tox21)
